Hedgehog inh: Sonic Hedgehog pathway inhibition. Shh-LIGHT2 Gli-luciferase reporter, 30 h. 22,000 compounds, 2.1% hits. inhibition, % (test concentration not listed);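 active means mean inhibition across valid replicates above about 65%, limit read from the data; inconclusive means mean under the limit, yet half or more replicates past it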;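 further: pathway switched on by Shh-conditioned medium diluted 1 in 25 in low serum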
MITF inh: inhibitors of MITF | TRPM1 promoter luciferase, luminescence, 24 h | inhibition, % (test concentration not listed) | 37,000 compounds, 0.28% hits | AID 2240; in the data active means inhibition above about 85%; inconclusive means no clear call, values can overlap the other calls; inactive means below about 68%;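 further: human melanocyte line stably carrying TRPM1 promoter luciferase reporter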
NOMO-1 viab: STK33 inhibitor candidate reducing NOMO-1 cell viability; NOMO-1 AML viability, CellTiter-Glo luminescence, 72 h; inhibition, % (test concentration not listed); 37,000 compounds, 7.5% hits; in the data active means inhibition above about 80%; inconclusive means no clear call, values can overlap the other calls
* = called active by the depositor; ? = inconclusive; . = no result shown. The list is not random: actives were taken first. Their share in the collection is about 8.1%.

SMILES	Hedgehog inh	MITF inh	NOMO-1 viab
Cc1cc(C)c(S(=O)(=O)N(C)CC(=O)Nc2cc([N+](=O)[O-])ccc2C)c(C)c1	.	0	21
C[C@@H]1CN([C@H](C)CO)C(=O)Cc2cc(NC(=O)Nc3ccc4c(c3)OCO4)ccc2O[C@@H]1CN(C)Cc1ccc(Cl)c(Cl)c1	-70	33	108*
C[C@@H]1CN([C@H](C)CO)C(=O)c2cccc(NC(=O)CCCCCC(=O)Nc3ccccc3N)c2O[C@@H]1CN(C)S(=O)(=O)c1ccc(Cl)cc1	.	21	95*
O=C1C=CC(=O)N1c1ccccc1	.	64	114*
O=S(=O)(c1cccc2c(I)cccc12)N1CCCNCC1	?	1	65
COc1cc2c(cc1O)CCC1C2CC[C@@]2(C)C1CC[C@@H]2O (stereo not given in full)	91*	19	97*
CC(C)NC(=O)Nc1cccc2c1O[C@H](CN(C)S(=O)(=O)c1ccc(Cl)cc1)[C@H](C)CN([C@@H](C)CO)C2=O	20	-5	7
COc1ccc(OC)c(C2C(C(=O)Nc3ccccc3OC)=C(C)Nc3ncnn32)c1 (stereo not given)	.	-10	-16
C[C@@H]1CN([C@@H](C)CO)C(=O)c2cc(NC(=O)Nc3cccc4ccccc34)ccc2O[C@@H]1CN(C)Cc1ccc(C(F)(F)F)cc1	.	40	106*
C[C@H]1CN([C@@H](C)CO)C(=O)c2cccc(NC(=O)NC3CCCCC3)c2O[C@H]1CN(C)Cc1ccc(C(=O)O)cc1	-6	-7	13
COc1ccc(N2C(=O)Cc3ccc(OC)cc3C2=O)cc1	-26	1	120*
C[C@H]1CN([C@@H](C)CO)C(=O)c2cccc(NC(=O)C3CCCCC3)c2O[C@@H]1CN(C)Cc1ccc(Oc2ccccc2)cc1	31	31	86*
FC(F)(F)c1cc(-c2ccc3ccccc3c2)no1	-33	-4	88*
CNC(=O)NC(=O)CSc1nnc(-c2ccco2)o1	-15	5	-18
COc1ccc(S(=O)(=O)Nc2cc(C)cc(C)c2)cc1	-11	42	96*
Cc1ccc(NC(=O)C23CC4CC(CC(C4)C2)C3)cc1	.	-11	22
O=C(CSCc1cccc2ccccc12)Nc1ccc(C(F)(F)F)cc1	20	24	31
O=C(CCC1COc2ccccc2O1)Nc1ncc(C(F)(F)F)cc1Cl (stereo not given)	.	-6	23
COC(=O)[C@@H](O)[C@H]1[C@@]2(C)C[C@]3(O)C4[C@@H](O[C@]56CC(=O)O[C@@H](c7ccoc7)[C@@]5(C)CCC([C@]46O)[C@]13C)[C@H]2O (stereo not given in full)	5	.	.
CCOC(=O)c1c(-c2ccccc2)csc1NC(=O)Cn1cnc2ccccc2c1=O	.	15	-17
O=C(Nc1sc2c(c1C(=O)NCc1ccco1)CCCC2)c1ccc(Cl)cc1Cl	.	33	4
C[C@H](CO)N1C[C@H](C)[C@H](CN(C)Cc2ccncc2)Oc2ccc(NC(=O)Nc3ccc(C(F)(F)F)cc3)cc2CC1=O	20	27	126*
COC(=O)[C@]1(Cc2ccc(O)c(CC=C(C)C)c2)OC(=O)C(=O)C1c1ccc(O)cc1 (stereo not given in full)	-41	-6	45
COc1cc(CO)ccc1OCC(=O)Nc1ccccc1F	.	-42	-6
Cc1cc(C)nc(N(C#N)CC(=O)N2c3ccccc3CCc3ccccc32)n1	.	-10	12
SMILES	Hedgehog inh	MITF inh	NOMO-1 viab
C[C@@H]1CN([C@H](C)CO)C(=O)c2cc(NS(=O)(=O)c3ccccc3)ccc2O[C@H]1CN(C)Cc1ccc(Oc2ccccc2)cc1	42	9	73
COc1ccc(CN(C)C[C@H]2Oc3c(NC(=O)Nc4ccc(OC)cc4)cccc3C(=O)N([C@H](C)CO)C[C@@H]2C)cc1	8	-10	42
CCn1c(SCC(=O)Nc2cccc(SC)c2)nnc1-c1ccc(Cl)cc1	.	-13	0
O=C(c1ccccc1)c1ccc2nc(-c3cccc(NC(=O)C4CCCO4)c3)[nH]c2c1 (stereo not given)	.	-45	100*
Cc1noc(C)c1NC(=O)Nc1ccc2c(c1)C(=O)N([C@H](C)CO)C[C@H](C)[C@@H](CN(C)S(=O)(=O)c1c(C)noc1C)OCCCC[C@@H](C)O2	-10	-5	-3
COc1cccc2c1C(=O)c1c(O)c3c(c(O)c1C2=O)C[C@@](O)(C(C)=O)C[C@@H]3O[C@H]1C[C@H](N)[C@H](O)[C@H](C)O1	99*	74	121*
COc1cccc(C(Nc2cc(C)ccn2)c2ccc3ccc(C)nc3c2O)c1 (stereo not given)	.	29	97*
CCCCCC1C(=O)O/C(=C\C(=O)O)C1=O (stereo not given)	-29	5	-22
Cc1noc(C)c1S(=O)(=O)Nc1ccc2c(c1)C(=O)N([C@H](C)CO)C[C@H](C)[C@@H](CN(C)Cc1ccc(C(=O)Nc3ccccc3N)cc1)OCCCC[C@@H](C)O2	.	0	127*
C[C@@H]1CN([C@H](C)CO)C(=O)c2cccc(NC(=O)Nc3ccc(C(F)(F)F)cc3)c2O[C@H]1CN(C)Cc1ccc(C(F)(F)F)cc1	-9	44	?
Cc1ccc(S(=O)(=O)Nc2ccc3c(c2)CC(=O)N([C@H](C)CO)C[C@H](C)[C@H](CN(C)Cc2ccccc2)O3)cc1	25	-2	98*
Cc1ccc(-c2nc3ccccc3o2)cc1NC(=O)CN1C(=O)c2ccccc2C1=O	.	-19	-13
C=C1CCC2C(C(=O)O)=COC(O[C@@H]3O[C@H](CO)[C@@H](O)[C@H](O)[C@H]3O)C12 (stereo not given in full)	-26	3	3
C[C@@H]1O[C@@H](Oc2cc(O)c3c(=O)c(-c4ccc(O)cc4)coc3c2)[C@H](O)[C@H](O)[C@H]1O	40	-19	5
COC(=O)c1ccccc1NC(=O)C1=C(C)NC(=S)NC1c1ccc(OC2CCCC2)c(OC)c1 (stereo not given)	.	4	24
C[C@H](CO)N1C[C@H](C)[C@H](CN(C)Cc2ccc(C(=O)O)cc2)Oc2c(NC(=O)Nc3ccc(F)cc3)cccc2C1=O	16	7	13
O=C(CSc1nc2ccccc2c(=O)[nH]1)Nc1ccc(Br)c(Cl)c1	.	6	15
Cc1cccc(S(=O)(=O)NC(C(=O)O)C(C)C)c1 (stereo not given)	.	-12	-32
Cc1ccc(OC(=O)OCSc2nn[nH]n2)cc1	?	21	119*
C[C@H](CO)N1C[C@H](C)[C@H](CN(C)Cc2ccc(C(=O)Nc3ccccc3N)cc2)Oc2ccc(NC(=O)CCN3CCOCC3)cc2CC1=O	.	1	138*
O=C(O)C1C2CCC(C2)C1C(=O)c1ccccc1 (stereo not given)	-23	21	1
Cc1ccc2ccc(C(Nc3ccccn3)c3ccccc3Cl)c(O)c2n1 (stereo not given)	.	54	106*
c1cncc(C2OCC3(CO2)COC(c2cccnc2)OC3)c1 (stereo not given)	-21	-7	-25
Cc1cccc(NC(=O)C(C)N(c2ccc(Oc3ccccc3)cc2)S(C)(=O)=O)c1 (stereo not given)	.	12	15

High-throughput results: PubChem BioAssay, Broad Institute
